Here are results for nine molecules from ChEMBL document CHEMBL1961873, “Compounds: GSK PKIS; Assays: Nanosyn kinase panel” (2012).

What is called inhibition is the relative decrease from the control value, in per cent.

Where “and” joins values, the source holds several entries; their conditions need not be identical. Identical values can stand only once.

The target of experiment [1] is Mitogen-activated protein kinase kinase kinase kinase 4 (Homo sapiens) (UniProt O95819). As to conditions: at 1 µM.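 Also: reported figure is an averaged inhibition value.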
Chain of Mitogen-activated protein kinase kinase kinase kinase 4 (Homo sapiens) (O95819 2-1239 limits assumed): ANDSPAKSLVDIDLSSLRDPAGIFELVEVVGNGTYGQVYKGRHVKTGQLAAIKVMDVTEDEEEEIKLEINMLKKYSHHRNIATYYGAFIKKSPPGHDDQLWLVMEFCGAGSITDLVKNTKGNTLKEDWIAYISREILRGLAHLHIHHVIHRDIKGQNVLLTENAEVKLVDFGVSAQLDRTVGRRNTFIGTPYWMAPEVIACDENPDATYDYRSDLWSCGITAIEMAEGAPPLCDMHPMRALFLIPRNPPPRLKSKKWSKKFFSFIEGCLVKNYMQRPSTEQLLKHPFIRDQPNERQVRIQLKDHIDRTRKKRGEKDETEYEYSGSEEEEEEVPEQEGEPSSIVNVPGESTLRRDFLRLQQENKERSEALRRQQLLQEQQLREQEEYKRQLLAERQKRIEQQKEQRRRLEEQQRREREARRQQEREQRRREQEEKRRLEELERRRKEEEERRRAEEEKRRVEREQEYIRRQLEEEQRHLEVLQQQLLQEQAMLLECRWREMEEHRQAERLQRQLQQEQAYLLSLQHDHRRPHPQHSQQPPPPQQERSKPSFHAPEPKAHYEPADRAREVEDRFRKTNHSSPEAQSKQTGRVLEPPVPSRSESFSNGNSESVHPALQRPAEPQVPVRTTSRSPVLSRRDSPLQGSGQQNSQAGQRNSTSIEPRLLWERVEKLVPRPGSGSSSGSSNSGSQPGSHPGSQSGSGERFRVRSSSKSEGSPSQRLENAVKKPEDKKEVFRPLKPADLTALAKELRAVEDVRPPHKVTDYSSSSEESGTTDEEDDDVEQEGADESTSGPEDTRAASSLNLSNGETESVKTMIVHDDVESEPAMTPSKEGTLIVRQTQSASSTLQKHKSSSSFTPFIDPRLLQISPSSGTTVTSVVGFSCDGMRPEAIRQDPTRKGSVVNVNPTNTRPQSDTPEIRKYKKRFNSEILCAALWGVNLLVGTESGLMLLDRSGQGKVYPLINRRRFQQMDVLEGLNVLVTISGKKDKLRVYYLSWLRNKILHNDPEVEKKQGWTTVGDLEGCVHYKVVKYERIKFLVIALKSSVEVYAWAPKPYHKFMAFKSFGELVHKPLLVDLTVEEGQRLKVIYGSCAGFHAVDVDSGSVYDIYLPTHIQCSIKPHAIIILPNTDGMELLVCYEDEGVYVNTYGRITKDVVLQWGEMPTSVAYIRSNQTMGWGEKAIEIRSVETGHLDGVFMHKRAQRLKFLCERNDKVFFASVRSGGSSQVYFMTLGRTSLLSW
Experiment [2] deals with Dual specificity mitogen-activated protein kinase kinase 1 (Homo sapiens) (UniProt Q02750). The settings on record: at 0.1 µM.
Chain of Dual specificity mitogen-activated protein kinase kinase 1 (Homo sapiens) (Q02750 whole entry): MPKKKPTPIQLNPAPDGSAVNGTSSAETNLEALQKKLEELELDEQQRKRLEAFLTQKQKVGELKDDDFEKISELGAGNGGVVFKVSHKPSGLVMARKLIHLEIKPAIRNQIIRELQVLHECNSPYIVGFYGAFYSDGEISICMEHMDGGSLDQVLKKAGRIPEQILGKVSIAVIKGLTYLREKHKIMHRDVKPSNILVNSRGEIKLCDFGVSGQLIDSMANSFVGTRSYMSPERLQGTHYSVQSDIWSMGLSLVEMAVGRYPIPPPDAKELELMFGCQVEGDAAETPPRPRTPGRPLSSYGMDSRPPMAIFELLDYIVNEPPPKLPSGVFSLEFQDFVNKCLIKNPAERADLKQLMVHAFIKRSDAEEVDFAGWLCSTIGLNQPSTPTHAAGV
For experiment [3] the target is unchanged. As to conditions: at 1 µM.
Experiment [4] addresses Misshapen-like kinase 1 (Homo sapiens) (UniProt Q8N4C8). The settings on record: at 0.1 µM.
The target is the same in experiment [5]. As to conditions: at 1 µM.
The target of experiment [6] is T1, Serine/threonine-protein kinase 4 (Homo sapiens) (UniProt Q13043).
T1 sequence (whole entry): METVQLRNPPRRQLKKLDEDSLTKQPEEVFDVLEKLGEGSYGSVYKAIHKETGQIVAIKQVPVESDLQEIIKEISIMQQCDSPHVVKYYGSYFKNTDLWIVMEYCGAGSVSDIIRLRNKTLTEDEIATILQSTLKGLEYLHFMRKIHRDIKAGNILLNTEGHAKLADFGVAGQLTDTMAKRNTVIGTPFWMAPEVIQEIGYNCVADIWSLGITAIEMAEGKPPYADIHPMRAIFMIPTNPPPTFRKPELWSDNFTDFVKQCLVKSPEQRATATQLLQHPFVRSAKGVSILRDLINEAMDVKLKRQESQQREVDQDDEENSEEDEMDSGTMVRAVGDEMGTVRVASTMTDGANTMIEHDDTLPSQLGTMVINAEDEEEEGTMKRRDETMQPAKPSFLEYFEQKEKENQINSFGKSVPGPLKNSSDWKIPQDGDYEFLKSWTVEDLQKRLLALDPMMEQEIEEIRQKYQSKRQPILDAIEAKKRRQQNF
As to conditions: at 0.1 µM.

The target in experiment [7] is T1, Serine/threonine-protein kinase 4 (Homo sapiens). As to conditions: at 1 µM.
The target in experiment [8] is T2, Serine/threonine-protein kinase 3 (Homo sapiens) (UniProt Q13188).
T2 sequence (whole entry): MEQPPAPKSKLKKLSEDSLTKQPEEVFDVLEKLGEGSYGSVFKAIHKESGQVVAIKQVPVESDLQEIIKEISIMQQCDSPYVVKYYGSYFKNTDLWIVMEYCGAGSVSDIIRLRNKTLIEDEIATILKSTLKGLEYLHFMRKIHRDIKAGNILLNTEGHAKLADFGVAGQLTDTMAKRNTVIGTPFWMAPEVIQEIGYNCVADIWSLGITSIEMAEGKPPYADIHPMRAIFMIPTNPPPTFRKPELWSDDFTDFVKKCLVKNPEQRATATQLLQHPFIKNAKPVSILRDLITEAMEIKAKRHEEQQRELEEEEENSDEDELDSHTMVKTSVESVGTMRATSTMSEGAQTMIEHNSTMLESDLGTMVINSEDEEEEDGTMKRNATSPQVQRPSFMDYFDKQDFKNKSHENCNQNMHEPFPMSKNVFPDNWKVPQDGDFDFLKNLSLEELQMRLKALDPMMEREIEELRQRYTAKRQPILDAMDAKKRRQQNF
As to conditions: at 0.1 µM.

Experiment [9] concerns the target T2, Serine/threonine-protein kinase 3 (Homo sapiens). The settings on record: at 1 µM.
For experiment [10], the target named is Serine/threonine-protein kinase 26 (Homo sapiens) (UniProt Q9P289). As to conditions: at 0.1 µM.
The target is the same in experiment [11]. As to conditions: at 1 µM.
For experiment [12], the target named is Serine/threonine-protein kinase PAK 1 (Homo sapiens) (UniProt Q13153). As to conditions: at 0.1 µM.
Chain of Serine/threonine-protein kinase PAK 1 (Homo sapiens) (Q13153 whole entry): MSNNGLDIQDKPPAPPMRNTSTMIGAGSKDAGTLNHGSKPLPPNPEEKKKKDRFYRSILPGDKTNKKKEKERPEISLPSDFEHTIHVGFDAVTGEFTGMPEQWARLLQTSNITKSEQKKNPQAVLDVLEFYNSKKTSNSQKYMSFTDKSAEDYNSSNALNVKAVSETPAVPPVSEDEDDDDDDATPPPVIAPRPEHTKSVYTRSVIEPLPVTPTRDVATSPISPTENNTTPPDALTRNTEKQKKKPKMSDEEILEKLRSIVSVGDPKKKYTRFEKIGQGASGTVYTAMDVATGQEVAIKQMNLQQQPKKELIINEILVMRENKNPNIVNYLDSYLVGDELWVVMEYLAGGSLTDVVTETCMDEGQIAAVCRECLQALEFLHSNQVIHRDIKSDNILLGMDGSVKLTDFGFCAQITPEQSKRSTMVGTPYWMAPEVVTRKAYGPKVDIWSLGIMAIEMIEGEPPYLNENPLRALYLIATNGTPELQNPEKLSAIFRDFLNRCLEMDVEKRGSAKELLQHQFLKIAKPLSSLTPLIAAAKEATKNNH
For experiment [13] the target is unchanged. The settings on record: at 1 µM.
For experiment [14], the target named is Serine/threonine-protein kinase PAK 2 (Homo sapiens) (UniProt Q13177). As to conditions: at 0.1 µM.
Chain of Serine/threonine-protein kinase PAK 2 (Homo sapiens) (Q13177 whole entry): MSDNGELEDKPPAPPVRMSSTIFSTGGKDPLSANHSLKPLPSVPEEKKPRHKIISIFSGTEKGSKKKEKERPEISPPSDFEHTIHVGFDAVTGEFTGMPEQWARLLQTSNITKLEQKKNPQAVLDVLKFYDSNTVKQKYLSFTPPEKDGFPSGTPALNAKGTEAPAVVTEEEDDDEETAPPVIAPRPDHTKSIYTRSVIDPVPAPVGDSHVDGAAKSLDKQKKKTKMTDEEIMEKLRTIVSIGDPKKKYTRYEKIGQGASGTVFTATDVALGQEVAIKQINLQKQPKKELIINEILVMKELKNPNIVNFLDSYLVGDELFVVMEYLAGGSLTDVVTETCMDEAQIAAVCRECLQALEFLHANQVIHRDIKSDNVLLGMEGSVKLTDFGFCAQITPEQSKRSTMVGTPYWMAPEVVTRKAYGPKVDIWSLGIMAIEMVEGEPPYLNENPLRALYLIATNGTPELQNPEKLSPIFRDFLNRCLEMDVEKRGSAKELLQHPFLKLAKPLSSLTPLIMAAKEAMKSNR
Experiment [15] shares this target. As to conditions: at 1 µM.
Experiment [16] has as its target Serine/threonine-protein kinase PAK 3 (Homo sapiens) (UniProt O75914). The settings on record: at 0.1 µM.
For experiment [17] the target is unchanged. As to conditions: at 1 µM.
Experiment [18] deals with Serine/threonine-protein kinase PAK 5 (Homo sapiens) (UniProt Q9P286). As to conditions: at 0.1 µM.
Chain of Serine/threonine-protein kinase PAK 5 (Homo sapiens) (Q9P286 whole entry, looked up): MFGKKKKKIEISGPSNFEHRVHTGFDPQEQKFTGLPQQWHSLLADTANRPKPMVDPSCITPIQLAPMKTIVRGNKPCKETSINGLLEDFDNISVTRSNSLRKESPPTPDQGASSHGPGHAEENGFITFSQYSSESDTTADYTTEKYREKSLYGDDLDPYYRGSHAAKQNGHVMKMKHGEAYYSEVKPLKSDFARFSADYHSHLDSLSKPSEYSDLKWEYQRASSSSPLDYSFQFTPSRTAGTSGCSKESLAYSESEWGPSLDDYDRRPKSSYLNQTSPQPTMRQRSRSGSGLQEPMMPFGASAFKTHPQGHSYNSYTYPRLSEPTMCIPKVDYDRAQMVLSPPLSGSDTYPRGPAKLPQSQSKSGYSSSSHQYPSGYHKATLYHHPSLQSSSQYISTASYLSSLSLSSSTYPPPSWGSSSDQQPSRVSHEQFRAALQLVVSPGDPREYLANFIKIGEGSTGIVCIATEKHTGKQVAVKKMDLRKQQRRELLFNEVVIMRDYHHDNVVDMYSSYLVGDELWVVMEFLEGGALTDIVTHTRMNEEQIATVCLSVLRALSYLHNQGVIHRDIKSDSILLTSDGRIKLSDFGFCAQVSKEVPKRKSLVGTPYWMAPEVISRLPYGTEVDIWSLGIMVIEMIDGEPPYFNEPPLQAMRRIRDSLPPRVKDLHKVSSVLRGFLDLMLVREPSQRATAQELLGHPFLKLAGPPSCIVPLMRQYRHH
The target is the same in experiment [19]. As to conditions: at 1 µM.
The target in experiment [20] is Serine/threonine-protein kinase PAK 6 (Homo sapiens) (UniProt Q9NQU5). The settings on record: at 0.1 µM.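 Also: mean PAK6 inhibition reported from the GSK PKIS screen.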
Chain of Serine/threonine-protein kinase PAK 6 (Homo sapiens) (Q9NQU5 whole entry, looked up): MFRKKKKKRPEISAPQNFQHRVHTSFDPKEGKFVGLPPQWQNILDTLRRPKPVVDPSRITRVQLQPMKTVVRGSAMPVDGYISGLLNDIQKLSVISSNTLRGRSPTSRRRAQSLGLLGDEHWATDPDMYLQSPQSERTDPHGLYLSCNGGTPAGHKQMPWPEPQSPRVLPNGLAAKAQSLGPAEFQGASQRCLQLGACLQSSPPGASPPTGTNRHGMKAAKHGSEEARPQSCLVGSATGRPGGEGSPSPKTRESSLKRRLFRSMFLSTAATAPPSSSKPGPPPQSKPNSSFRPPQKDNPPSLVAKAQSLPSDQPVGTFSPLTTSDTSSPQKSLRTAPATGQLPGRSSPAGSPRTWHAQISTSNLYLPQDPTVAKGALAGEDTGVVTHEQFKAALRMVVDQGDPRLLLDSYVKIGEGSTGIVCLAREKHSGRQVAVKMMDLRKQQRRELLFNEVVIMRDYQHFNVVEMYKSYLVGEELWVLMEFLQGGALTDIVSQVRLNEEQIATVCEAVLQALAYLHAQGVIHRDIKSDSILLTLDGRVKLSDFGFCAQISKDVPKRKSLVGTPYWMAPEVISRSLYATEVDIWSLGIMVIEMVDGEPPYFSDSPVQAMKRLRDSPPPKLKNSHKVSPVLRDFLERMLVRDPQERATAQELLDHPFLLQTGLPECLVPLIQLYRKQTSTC

Chain of Serine/threonine-protein kinase PAK 3 (Homo sapiens) (O75914 whole entry, looked up): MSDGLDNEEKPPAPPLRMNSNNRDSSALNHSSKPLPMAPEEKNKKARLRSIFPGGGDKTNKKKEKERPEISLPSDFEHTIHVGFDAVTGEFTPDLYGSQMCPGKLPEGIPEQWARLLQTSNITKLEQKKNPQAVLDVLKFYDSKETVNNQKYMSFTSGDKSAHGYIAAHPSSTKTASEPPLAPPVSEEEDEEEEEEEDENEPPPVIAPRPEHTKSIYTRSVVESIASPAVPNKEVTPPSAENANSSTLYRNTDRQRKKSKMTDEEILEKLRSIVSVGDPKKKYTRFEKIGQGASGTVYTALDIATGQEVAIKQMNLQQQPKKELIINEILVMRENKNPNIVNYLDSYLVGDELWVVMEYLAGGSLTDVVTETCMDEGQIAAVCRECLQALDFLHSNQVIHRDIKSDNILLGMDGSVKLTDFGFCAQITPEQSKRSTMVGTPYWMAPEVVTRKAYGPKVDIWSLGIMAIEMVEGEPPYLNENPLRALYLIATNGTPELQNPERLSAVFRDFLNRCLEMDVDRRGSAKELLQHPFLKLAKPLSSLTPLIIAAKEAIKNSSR

As to `CN1CCN(Cc2ccc(-c3cc4ncnc(Nc5ccc(OCc6cccc(F)c6)c(Cl)c5)c4s3)o2)CC1`, the inhibition was 8.74% and 16.5% in [1]; 3.63% and 7.76% in [2]; 3.91% and 8.23% in experiment [3]; 4.62% and 8.19% in [4]; 7.44% and 13.7% in experiment [5]; 2.15% and 5.51% in [6]. Besides, the inhibition in experiment [7] is 5.38% and 9.4%; in experiment [8], 1.94% and 6.66%; in [9], 4.21% and 9.14%; in experiment [10] it was -0.84% and -1.22%; in experiment [11] it was -2.57% and -0.01%; in experiment [12] it was 6.52% and 11.3%. Besides, the inhibition in [13] was 6.39% and 9.31%; in experiment [14], 0.62% and 1.36%; in [15] it was 1.83% and 3.59%; in experiment [16] it was 3.14% and 6.57%; in [17], 5.4% and 6.56%; in experiment [18], 2.6%. The inhibition was 5.21% in [19] and -1.82% in experiment [20].

Consider `N#Cc1cccc(Nc2ncc(-c3ccccc3)o2)c1`, for which the inhibition is 23.8% in experiment [1]; 2.21% in experiment [2]; 2.12% in [3]; 5.1% in [4]; 19.2% in experiment [5]; 3% in experiment [6]. Moreover, the inhibition was 5.15% in experiment [7]; 4.16% in experiment [8]; 5.23% in [9]; -0.1% in experiment [10]; -0.74% in experiment [11]; -2.44% in experiment [12]. Moreover, the inhibition was -0.39% in experiment [13]; 0.33% in experiment [14]; -0.77% in experiment [15]; 2.61% in [16]; 2.5% in [17]; -5.2% in experiment [18]. For the same molecule, the figures for the inhibition in [19] and in [20] were 1% and 3.79%, respectively.

Regarding `CC1=C(C(=O)Nc2ccc3[nH]ncc3c2)C(c2ccc(F)cc2)N=C(c2ccc(C(F)(F)F)nc2)N1` (stereo not given), the inhibition was 2.92% in [1]; -0.07% in experiment [2]; 3.43% in [3]; 4.22% in experiment [4]; 2.06% in experiment [5]; 2.29% in [6]. Also, the inhibition in experiment [7] is 2.27%; in [8] it was 2.18%; in experiment [9], 0.56%; in [10], -0.24%; in [11] it was -0.15%; in experiment [12] it was 2.26%. For the same molecule, the inhibition worked out at 3.97% in [13]; 0.86% in [14]; 0.19% in experiment [15]; 1.4% in [16]; 0.67% in experiment [17]; 5.14% in experiment [18]. Also, the figures for the inhibition in [19] and in [20] were -1.73% and 8.32%, respectively.

With `COc1ccc(Nc2ncc(-c3ccccc3)o2)cc1OC`, the inhibition stood at 48.3% in experiment [1]; 0.51% in experiment [2]; 2.06% in experiment [3]; 7.04% in experiment [4]; 35.5% in experiment [5]; 0.86% in [6]. For the same molecule, the inhibition in [7] was 4.87%; in experiment [8], -0.13%; in experiment [9] it was 2.73%; in experiment [10] it was -0.79%; in experiment [11] it was -5.3%; in [12] it was 0.24%. Besides, the inhibition in [13] was 1.35%; in experiment [14], 0.18%; in experiment [15], 0.91%; in experiment [16] it was -0.05%; in [17], 0.75%; in experiment [18], -8.21%. Also, the inhibition in [19] is -5.61%; in [20], 8.32%.

Consider `OCCCNc1nccc(-c2c(-c3ccc(F)cc3)nn3cc(C(F)(F)F)ccc23)n1`, for which the inhibition in experiment [1] was 21.4%; in experiment [2], 1.92%; in experiment [3], 7.22%; in experiment [4] it was 5.07%; in experiment [5], 13.3%; in experiment [6], 3.31%. In addition, the inhibition was 5.88% in [7]; 4.28% in [8]; 2.96% in experiment [9]; 0.48% in experiment [10]; -0.53% in [11]; 6.37% in experiment [12]. The inhibition in experiment [13] was 5.57%; in experiment [14], 2.56%; in experiment [15], 2.03%; in [16] it was 2.17%; in [17], 3.68%; in experiment [18], -4.85%. Further, the inhibition was -5.58% in experiment [19] and 8.72% in experiment [20].

On to `CS(=O)(=O)CCNCc1ccc(-c2ccc3ncnc(Nc4ccc(OCc5cccc(C(F)(F)F)c5)cc4)c3c2)o1`, for which the inhibition in experiment [1] was found to be 6.36%; in experiment [2], 3.29%; in experiment [3], 5.38%; in experiment [4], 5.26%; in experiment [5] it was 3.68%; in [6], 3.43%. The inhibition in experiment [7] was 5.83%; in experiment [8], 4.6%; in experiment [9], 5.04%; in [10] it was -1.93%; in experiment [11], 0.42%; in [12], 8.38%. Also, the inhibition in experiment [13] is 7.33%; in experiment [14] it was 1.38%; in experiment [15], 3.12%; in experiment [16], 5.6%; in experiment [17] it was 9.88%; in experiment [18], 4.72%. For the same molecule, the inhibition in [19] was 5.29%; in [20], -8.96%.

Consider `CN1CCC(C(=O)Nc2n[nH]c3nc(-c4ccc(O)cc4)c(Br)cc23)CC1`, for which the inhibition in [1] is 35.4% and 22.5%; in experiment [2], 6.37% and 2.39%; in experiment [3] it was 5.03% and 2.15%; in experiment [4] it was 7.75% and 5.32%; in experiment [5], 28.1% and 15.2%; in experiment [6], 6.69% and 1.72%. Moreover, the inhibition in experiment [7] was 14.7% and 2.3%; in [8] it was 6.33% and 2.47%; in experiment [9], 13.2% and 3.69%; in experiment [10], 1.4% and 1.72%; in experiment [11] it was 21.2% and 19.8%; in [12], 7.92% and -0.37%. The inhibition in experiment [13] is 5.42% and 3.31%; in experiment [14] it was 0.62% and -0.51%; in experiment [15], 1.42% and -0.53%; in experiment [16] it was 4.2% and 1.97%; in experiment [17] it was 5.02% and 1.71%; in experiment [18] it was -5.26%. For the same molecule, the inhibition is -8.73% and 0.52% in experiment [19]; -2.46% and -9.85% in [20].

On to `CCn1c(-c2nonc2N)nc2cncc(C(=O)NCCNC)c21`, for which the inhibition in experiment [1] was 11.3%; in experiment [2], 4.81%; in experiment [3], 3.62%; in experiment [4] it was 7.39%; in [5], 10.8%; in experiment [6] it was 3.84%. The inhibition is 6.56% in experiment [7]; 5.96% in experiment [8]; 7.27% in experiment [9]; -3.72% in [10]; -4.29% in [11]; 6.24% in [12]. Moreover, the inhibition was found to be 7.29% in experiment [13]; 1.98% in experiment [14]; 2.75% in experiment [15]; 5.11% in experiment [16]; 5.12% in experiment [17]; 3.97% in experiment [18]. The inhibition came to 7.69% in experiment [19] and 0.36% in experiment [20].

Consider `Cc1cc(O)cc(C)c1/C=C/c1cncc(C(=O)OC(C)(C)C)c1`, for which the inhibition amounted to 15.2% in experiment [1]; 4.02% in [2]; 3.99% in experiment [3]; 6.01% in experiment [4]; 9.55% in experiment [5]; 3.56% in [6]. Also, the inhibition in experiment [7] was found to be 8.26%; in experiment [8], 2.81%; in experiment [9] it was 6.28%; in experiment [10], 0.35%; in experiment [11], 2.31%; in experiment [12] it was 5.41%. Also, the inhibition is 2.7% in experiment [13]; -0.11% in experiment [14]; 0.96% in [15]; 2.25% in [16]; 2.76% in experiment [17]; 0.52% in [18]. Moreover, the inhibition in [19] is 4.26%; in experiment [20], 2.02%.
